# Results published in PMC7862700, “An all-to-all approach to the identification of sequence-specific readers for epigenetic DNA modifications on cytosine”.
# How the values were obtained:
# Assay in all cases: DAPPL (digital affinity profiling via proximity ligation, sequencing); 10 mM Tris-HCl pH 7.5, 50 mM NaCl, 1 mM DTT, 4% glycerol, room temperature, 30 min; GST-TFs on glutathione beads, 16-mer random dsDNA library, 0.1% formaldehyde crosslink after washing; high values mean tight binding
# Conditions in all cases: protein: recombinant; tags: N-terminal GST; dsDNA, one strand shown
# ERG = molecular target: T1, ERG (Homo sapiens, UniProt P11308 1-479)
# T1 sequence: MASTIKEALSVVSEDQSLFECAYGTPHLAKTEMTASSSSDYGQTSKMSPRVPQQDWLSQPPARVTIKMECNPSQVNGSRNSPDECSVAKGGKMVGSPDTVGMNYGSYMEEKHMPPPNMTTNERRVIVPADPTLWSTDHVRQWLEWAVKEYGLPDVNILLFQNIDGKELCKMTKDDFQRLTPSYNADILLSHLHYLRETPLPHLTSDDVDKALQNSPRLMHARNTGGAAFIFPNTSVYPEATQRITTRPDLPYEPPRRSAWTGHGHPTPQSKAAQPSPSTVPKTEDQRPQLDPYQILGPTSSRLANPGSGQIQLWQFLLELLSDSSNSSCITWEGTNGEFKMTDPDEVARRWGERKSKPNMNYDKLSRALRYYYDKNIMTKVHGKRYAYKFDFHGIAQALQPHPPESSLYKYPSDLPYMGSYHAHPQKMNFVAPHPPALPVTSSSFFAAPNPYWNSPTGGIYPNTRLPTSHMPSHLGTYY
# How it was run: (§1)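 Sequencing on an Illumina NextSeq500 followed washing, crosslinking with 0.1% formaldehyde, proximity ligation (BsaI/T4 ligase, 1 h, 37 °C) and PCR amplification of pools that had been incubated for 30 min at room temperature with 200 nmole of a random double-stranded 16-mer DNA library in Tris/NaCl/DTT/glycerol buffer. Each pool held DNA-barcoded human transcription factors, expressed in yeast as GST fusions and captured on glutathione beads, plus a tag-only sample. Binding signal is a hexamer's read frequency for a factor divided by its frequency in the tag-only sample.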
# SPI1 = SPI1 (Homo sapiens, UniProt P17947 1-270)
# How it was run: as §1
# ELF4 = ELF4 (Homo sapiens, UniProt Q99607 1-663)
# How it was run: as §1
# ELK4 = molecular target: T2, ELK4 (Homo sapiens, UniProt P28324-2 1-405)
# T2 sequence: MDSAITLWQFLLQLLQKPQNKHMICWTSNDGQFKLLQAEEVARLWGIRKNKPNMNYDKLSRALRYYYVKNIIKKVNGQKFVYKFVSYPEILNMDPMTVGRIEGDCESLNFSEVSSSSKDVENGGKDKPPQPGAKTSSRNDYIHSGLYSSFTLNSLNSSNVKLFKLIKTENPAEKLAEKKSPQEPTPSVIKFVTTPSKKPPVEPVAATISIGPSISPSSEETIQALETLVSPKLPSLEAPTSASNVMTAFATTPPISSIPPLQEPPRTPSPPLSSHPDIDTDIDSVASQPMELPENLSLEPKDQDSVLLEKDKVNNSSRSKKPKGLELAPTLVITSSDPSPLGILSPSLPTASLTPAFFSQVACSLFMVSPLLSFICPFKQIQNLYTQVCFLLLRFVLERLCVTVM
# How it was run: as §1
# ERF = molecular target: T3, ERF (Homo sapiens, UniProt P50548 1-548)
# T3 sequence: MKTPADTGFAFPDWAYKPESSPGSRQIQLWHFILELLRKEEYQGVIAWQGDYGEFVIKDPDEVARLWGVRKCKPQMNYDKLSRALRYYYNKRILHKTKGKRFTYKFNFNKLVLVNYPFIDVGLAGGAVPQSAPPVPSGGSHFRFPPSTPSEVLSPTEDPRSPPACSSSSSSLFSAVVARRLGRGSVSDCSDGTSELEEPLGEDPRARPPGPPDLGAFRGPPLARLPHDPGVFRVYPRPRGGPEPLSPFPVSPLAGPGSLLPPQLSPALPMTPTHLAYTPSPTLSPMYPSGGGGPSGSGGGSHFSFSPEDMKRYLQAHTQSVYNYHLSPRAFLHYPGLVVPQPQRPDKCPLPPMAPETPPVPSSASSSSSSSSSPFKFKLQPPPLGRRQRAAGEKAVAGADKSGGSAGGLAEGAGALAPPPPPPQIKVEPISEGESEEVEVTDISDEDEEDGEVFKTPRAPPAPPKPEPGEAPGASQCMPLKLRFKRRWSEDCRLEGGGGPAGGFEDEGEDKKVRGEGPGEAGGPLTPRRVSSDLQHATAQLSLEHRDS
# How it was run: as §1
# EHF = molecular target: T4, EHF (Homo sapiens, UniProt Q9NZC4 1-300)
# T4 sequence: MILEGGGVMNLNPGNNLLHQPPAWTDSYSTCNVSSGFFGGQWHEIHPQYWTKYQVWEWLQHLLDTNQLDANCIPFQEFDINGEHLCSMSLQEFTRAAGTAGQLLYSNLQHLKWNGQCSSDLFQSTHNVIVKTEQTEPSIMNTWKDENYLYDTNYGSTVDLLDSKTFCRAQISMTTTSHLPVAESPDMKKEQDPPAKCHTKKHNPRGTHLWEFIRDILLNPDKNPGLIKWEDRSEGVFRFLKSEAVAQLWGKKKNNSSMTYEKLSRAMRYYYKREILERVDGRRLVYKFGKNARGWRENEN
# How it was run: as §1
# ETV2 = molecular target: T5, ETV2 (Homo sapiens, UniProt O00321 1-342)
# T5 sequence: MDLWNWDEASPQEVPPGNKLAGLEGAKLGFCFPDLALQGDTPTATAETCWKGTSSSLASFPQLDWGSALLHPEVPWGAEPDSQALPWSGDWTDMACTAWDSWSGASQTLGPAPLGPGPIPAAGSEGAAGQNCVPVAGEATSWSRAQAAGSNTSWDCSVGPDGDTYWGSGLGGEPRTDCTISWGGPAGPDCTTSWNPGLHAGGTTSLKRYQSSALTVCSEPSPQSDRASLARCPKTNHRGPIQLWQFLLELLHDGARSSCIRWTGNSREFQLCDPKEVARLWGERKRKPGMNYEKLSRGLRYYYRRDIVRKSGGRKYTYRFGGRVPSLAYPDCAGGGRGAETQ
# How it was run: as §1
# ETV7 = molecular target: T6, ETV7 (Homo sapiens, UniProt Q9Y603 1-341)
# T6 sequence: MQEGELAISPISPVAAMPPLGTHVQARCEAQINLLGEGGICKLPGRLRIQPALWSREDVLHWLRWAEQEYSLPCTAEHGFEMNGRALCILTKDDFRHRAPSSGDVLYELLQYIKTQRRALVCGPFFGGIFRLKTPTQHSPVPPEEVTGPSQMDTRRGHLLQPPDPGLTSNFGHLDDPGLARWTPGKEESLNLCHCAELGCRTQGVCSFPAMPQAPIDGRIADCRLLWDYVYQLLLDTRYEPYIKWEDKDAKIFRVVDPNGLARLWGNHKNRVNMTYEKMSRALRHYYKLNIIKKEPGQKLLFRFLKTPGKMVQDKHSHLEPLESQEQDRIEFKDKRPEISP
# How it was run: as §1
# ETV3 = molecular target: T7, ETV3 (Homo sapiens, UniProt P41162-2 1-143)
# T7 sequence: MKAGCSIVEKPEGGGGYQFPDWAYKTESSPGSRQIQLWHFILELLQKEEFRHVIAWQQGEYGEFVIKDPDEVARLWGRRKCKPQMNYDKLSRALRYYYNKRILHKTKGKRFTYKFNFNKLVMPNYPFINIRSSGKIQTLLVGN
# How it was run: as §1
# Chain of ELF4 (Q99607 whole entry): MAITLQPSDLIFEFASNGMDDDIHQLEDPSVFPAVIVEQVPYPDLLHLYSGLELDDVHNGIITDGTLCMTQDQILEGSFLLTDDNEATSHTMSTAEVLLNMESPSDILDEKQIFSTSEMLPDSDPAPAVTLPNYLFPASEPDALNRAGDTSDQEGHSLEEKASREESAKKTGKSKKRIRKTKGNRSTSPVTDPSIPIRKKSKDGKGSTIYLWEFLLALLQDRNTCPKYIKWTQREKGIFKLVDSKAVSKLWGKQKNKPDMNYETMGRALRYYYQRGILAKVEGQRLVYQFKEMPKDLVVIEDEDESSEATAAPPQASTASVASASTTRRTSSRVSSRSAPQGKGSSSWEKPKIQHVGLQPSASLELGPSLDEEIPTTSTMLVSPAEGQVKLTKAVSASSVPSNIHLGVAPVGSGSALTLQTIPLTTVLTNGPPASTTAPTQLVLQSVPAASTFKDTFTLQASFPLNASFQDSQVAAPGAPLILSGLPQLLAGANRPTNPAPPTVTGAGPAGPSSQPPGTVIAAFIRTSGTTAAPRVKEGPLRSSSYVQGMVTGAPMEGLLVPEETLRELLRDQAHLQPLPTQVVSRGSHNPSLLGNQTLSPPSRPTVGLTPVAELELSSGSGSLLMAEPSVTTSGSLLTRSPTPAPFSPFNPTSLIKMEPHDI
sequence,measurement,setting,value
GCCATT,binding signal,ERG,"1.01 fold enrichment (6-mer frequency, TF over GST control)"
same,binding signal,SPI1,"1.03 fold enrichment (6-mer frequency, TF over GST control)"
same,binding signal,ELF4,"1.02 fold enrichment (6-mer frequency, TF over GST control)"
same,binding signal,ELK4,"1.07 fold enrichment (6-mer frequency, TF over GST control)"
same,binding signal,ERF,"1.03 fold enrichment (6-mer frequency, TF over GST control)"
AACAGA,binding signal,EHF,"1.06 fold enrichment (6-mer frequency, TF over GST control)"
same,binding signal,ELF4,"1.02 fold enrichment (6-mer frequency, TF over GST control)"
same,binding signal,ELK4,"1.1 fold enrichment (6-mer frequency, TF over GST control)"
same,binding signal,ETV2,"1.01 fold enrichment (6-mer frequency, TF over GST control)"
same,binding signal,ETV7,"1.02 fold enrichment (6-mer frequency, TF over GST control)"
same,binding signal,ETV3,"1.01 fold enrichment (6-mer frequency, TF over GST control)"
GCAAGC,binding signal,ELK4,"1.07 fold enrichment (6-mer frequency, TF over GST control)"
